Only some compounds are listed: those with a hit (about 20% of all), similar ones and a draw of the others.
Cycloheximide cs: counter-screen hit for Shiga toxin inhibitors, cycloheximide; cell reporter, cycloheximide protein synthesis inhibition counterscreen; max response, %; 300,000 tested, 12% active; in the data active means max response mostly above about 13%, no sharp cut-off; inactive means mostly below about 14%; further: read at 38.3 µM for the half of the compounds with a filed dose; 0% is about no effect
Pf growth 48h: P. falciparum growth inhibition at 48 hours (one generation); 310,000 tested, 5.9% active; Potency, µM (highest dose often 28.7 µM), inactives show at the highest dose activity change, negative = inhibition, usual class: inhibitors; AID 504832; P. falciparum luciferase growth in erythrocytes, 48 h; further: potency means the concentration at half of the fitted maximal effect; on the % scale 0 is the no-effect control and ±100 the full control effect
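In quantitative HTS format, infected erythrocytes bearing luciferase-reporter parasites were treated for a single generation at 37 C. Luminescence after adding detection reagent served as the growth measure.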
Shiga toxin inh: Shiga toxin inhibition; Vero cells, Shiga toxin protein synthesis inhibition reporter; 290,000 tested, 9.2% active; inhibition, % at 38.7 µM; AID 2315; in the data active means inhibition mostly above about 28%, no sharp cut-off; inactive means mostly below about 43%; further: 0% is about no effect
Pf growth 96h: inhibits malaria parasite growth, 96 h; P. falciparum luciferase reporter growth, 96 h; Potency, µM (titrated, usually from 28.7 µM), inactives show at the top dose activity change, negative = inhibition, actives largely listed as inhibitors; 320,000 tested, 6.9% active; further: potency means the concentration at half of the fitted maximal effect; on the % scale 0 is the no-effect control and ±100 the full control effect
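Readout is luminescence from an integrated firefly luciferase in P. falciparum. Red cells, 2% hematocrit and 0.05% parasitemia final, were cultured with compound through two parasite generations (96 hours) at 37 C, 5% CO2.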
HCMV inh: human cytomegalovirus inhibition; HFF cells, HCMV-luciferase reporter, 72 h; stronger effect = lower value; activity change, negative = inhibition, % at 57.5 µM; 410,000 tested, 4.5% active; AID 1259415; in the data active means activity change below about -60%; inconclusive means no clear call, values can overlap the other calls; inactive means above about -39%; further: on the % scale 0 is the no-effect control and ±100 the full control effect
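Two-dose cell screen: HFF monolayers treated with compounds and infected with luciferase-expressing HCMV at 1 PFU/cell, 72 h at 37C, then lysed for luciferase measurement.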
Active calls of the source: *; i = inactive; ? = inconclusive; · = not tested or not shown. Unless noted, the call rests on the fitted dose curve; in most records, active means well fitted inhibition curve with a large enough effect; inconclusive means small, poorly fitted or top-dose-only effect, or another doubt; inactive means no such curve, though single readings can be large or run the other way.

SMILES | Cycloheximide cs | Pf growth 48h | Shiga toxin inh | Pf growth 96h | HCMV inh
C=CC(=O)N1C/C(=C/c2ccc(Cl)cc2)C(=O)/C(=C\c2ccc(Cl)cc2)C1 | · | · | · | · | -100.0*
COc1ccc(C(=O)NNC(=S)NC(=O)c2ccc(F)cc2)cc1Br | · | · | · | · | 4.4
OC(CCN1CCCC1)(c1ccccc1)C1CCCCC1 (centres undefined) | -3.3 | -34.7% | -9.2 | -67.2% | -60.3*
CN(C(=O)COc1ccccc1C(=O)NCCc1ccccc1)c1ccccc1 | 30.4* | 22.3% | 70.5* | 126.1% | -29.6
O=S(=O)(O)c1nc2ccccc2n1Cc1ccccc1 | 1.2 | 1.2% | 7.5 | ? | -13.1
COc1ccc(-c2nnc3sc(-c4ccc(Br)o4)nn23)cc1OC | 25.0 | -5.5% | 0.9 | ? | ·
COc1ccc(Cl)cc1NC(=O)C(C)N1CCN(c2ccccn2)CC1 (centres undefined) | -2.6 | 0.0% | -6.4 | 0.0% | -74.3*
CN(C(=O)c1ccccc1Cl)c1ccccc1C(=O)NCCc1ccccc1 | 8.5 | -18.2% | 1.3 | -5.4% | -0.8
NNC(=O)COc1ccc2oc3c(c2c1)CCCC3 | 0.9 | 10.0% | -2.9 | -18.3% | 22.7
Cc1ccc(S(=O)(=O)NCCC(=O)N2CCCCCCC2)cc1C | · | 0.0% | · | ? | 19.5
CN1C(=O)C(C2(O)C(=O)Nc3ccccc32)c2ccccc21 (centres undefined) | · | · | · | · | 3.7
CC(NC(=O)c1ccccc1NC(=O)c1nsc2ccccc12)c1ccccc1 (centres undefined) | · | · | · | · | 20.7
CN(CC(=O)N1CCCCCC1)S(=O)(=O)c1ccc(Br)cc1 | -0.5 | 8.9% | -3.4 | -27.2% | -20.0
C=CCn1c(NCc2c[nH]c3ccccc23)nc2ccccc21 | 17.5* | 61.5% | 27.4* | 25.1% | 78.1
CC(=O)CC(c1ccccc1)S(=O)(=O)c1ccc(C)cc1 (centres undefined) | -1.0 | ? | -8.4 | 52.2% | -6.5
C/C(=C\C=C\c1ccccc1)C(=O)c1c(C)cc(C)[nH]c1=O | 5.3 | 10.6% | 14.5 | 5.8% | -34.1
C[C@H]1COc2cc(N3CCCC3)ccc2S(=O)(=O)N1 | · | · | · | · | -1.1
Cc1nc2c(O)cccc2cc1CO | 0.9 | -10.8% | -14.4 | ? | 6.7
CC1C(=O)Nc2ccc(S(=O)(=O)NCCc3ccc(Cl)cc3)cc2NC1=O (centres undefined) | 4.7 | 31.9% | 6.8 | 0.0% | 35.7
O=C(NNc1nc(-c2ccccc2)cs1)c1cccs1 | 17.6 | ? | 9.4 | ? | -8.3
CS(=O)(=O)N1CCc2cc(C(=O)Nc3ccc(S(N)(=O)=O)cc3)ccc21 | · | · | · | · | -1.2
CCCOc1ccccc1NC(=O)c1ccc([N+](=O)[O-])cc1 | 13.5 | 12.4% | 6.8 | -6.2% | 6.3
O=C1c2ccccc2C(=O)c2cc(S(=O)(=O)Nc3cccc4cccnc34)ccc21 | 6.8 | · | 16.7 | · | ·
O=C(CSc1ccc2nnc(-c3ccccn3)n2n1)Nc1cccc(F)c1 | 8.0 | ? | 8.6 | 13.1µM* | 23.3
COc1ccccc1N1CCN(c2cc(C)nc3nc(C)nn23)CC1 | -0.4 | ? | -6.3 | ? | 4.3
SMILES | Cycloheximide cs | Pf growth 48h | Shiga toxin inh | Pf growth 96h | HCMV inh
COc1ccc(C(=O)NC(=S)NC(C)C)cc1Br | 23.2* | -2.9% | 64.8* | ? | 12.0
CCOc1ccc(S(=O)(=O)Nc2cc(SCC(=O)O)c(O)c3ccccc23)cc1 | 14.6 | 10.4µM* | 6.1 | 1.85µM* | 8.9
Cc1onc(-c2ccccc2Cl)c1C(=O)OCC(=O)c1ccc2c(c1)OCCO2 | 59.1* | -17.3% | 120.9* | ? | -31.0
CCn1cc(Br)c(C(=O)Nc2ccc(F)cc2F)n1 | 24.9* | 31.8% | 44.6* | 36.9% | 6.6
CCn1c(=N)n(CC(=O)c2cccc([N+](=O)[O-])c2)c2ccccc21 | 37.5* | 68.2% | 80.8* | -0.8% | -6.7
CC[C@H]1Nc2ccc(NC(=O)OC(C)(C)C)cc2[C@@H](NC(=O)OCc2ccccc2)[C@@H]1C | · | · | · | · | 30.6
CC(C(=O)N(C)C1CCS(=O)(=O)C1)N1C(=O)/C(=C/c2ccc(F)cc2)SC1=S (centres undefined) | 7.2 | 13.1µM* | 5.7 | 11.7µM* | ?
CC(=O)c1cccc(NC(=O)N2CCCC2C(=O)NCc2ccc(F)cc2)c1 (centres undefined) | 6.4 | -6.8% | 13.2 | 10.4µM* | -21.1
COc1cccc(NC(=O)CN(C)C(=O)/C=C/c2ccc3ccccc3n2)c1 | · | 11.7µM* | · | ? | -0.1
COc1cccc(C(=O)Nc2ccc(-n3nncc3C(C)(C)C)cc2)c1 | 21.1* | -0.8% | 64.3* | 18.4% | ?
Cc1nn(-c2ccc3nncn3n2)c(C)c1CCC(=O)Nc1ccc(OC(F)(F)F)cc1 | · | · | · | · | 8.0
CCN1C(=O)CC(Sc2ccccc2N)C1=O (centres undefined) | 7.7 | 4.7% | 12.4 | 1.47µM* | -0.7
O=C1C(=O)N(C/C=C/c2ccccc2)c2ccccc21 | -1.3 | 9.3% | -8.9 | 30.2% | -21.6
CS(=O)(=O)Nc1ccc(-c2ccc(/C=C3\SC(N)=NC3=O)o2)cc1 | -1.8 | -23.0% | -2.8 | 3.29µM* | 0.6
CCOC(=O)CCn1nc(-c2ccc(C)cc2)c2ccccc2c1=O | -4.2 | -14.7% | 8.7 | -13.8% | 8.7
Cc1[nH]c2ccccc2c1N=Nc1c(C)n(C)n(-c2ccccc2)c1=O | 10.4 | 118.3% | 2.2 | ? | 20.2
CN1CCc2nc3ccccc3c(C(=O)OCC(=O)N(CCC#N)c3ccccc3)c2C1 | 0.6 | ? | -8.7 | 13.1µM* | -22.5
CCCOC(=O)c1ccc(NC(=O)c2cnccn2)cc1 | 26.0* | 68.2% | 50.8* | 106.8% | -7.3
O=C(O)C1CC=CCC1C(=O)NCCc1cccc(Cl)c1 (centres undefined) | -2.1 | · | 26.6 | -63.3% | ·
Oc1ccccc1/C=C/c1noc(-c2ccccc2O)n1 | 33.2* | -41.8% | 70.3* | ? | 55.6
Cc1oc(S(=O)(=O)N(C)C)cc1C(=O)Nc1ccc(F)cc1 | -3.3 | 7.2% | -6.8 | 19.3% | -23.7
COc1ccc(NC(=O)COC(=O)CO/N=C(\C)c2ccc3c(c2)OCO3)cc1S(N)(=O)=O | · | -0.7% | · | -2.1% | 1.6
O=C(CCc1cn(Cc2ccccc2Cl)c2ccccc12)NC1CCCCC1 | · | · | · | · | -72.1*
CCCCCC(O)(c1ccc(OCC)cc1)C(CN1CCOCC1)c1ccccc1 (centres undefined) | 0.3 | 2.08µM* | -3.0 | ? | 6.2
Cc1ccccc1COc1ccc(-c2nn[nH]n2)cc1 | 26.7* | -3.0% | 31.6* | -18.9% | 116.3
SMILES | Cycloheximide cs | Pf growth 48h | Shiga toxin inh | Pf growth 96h | HCMV inh
O=C(Nc1ccccc1)c1cnc2ccccc2n1 | 40.1* | 203.5% | 59.8* | 134.8% | 119.4
CC1CC(C)CN(C(=O)CCNC(=O)c2ccccc2Cl)C1 (centres undefined) | 2.1 | 0.928µM* | -12.4 | 0.465µM* | 4.0
Cc1ccccc1C(=O)c1cccn1CC(=O)NCCN1CCN(c2cccc(C)c2C)CC1 | -2.7 | ? | 30.2 | 5.86µM* | 24.5
Cc1ccc(/C=N/n2c(C)nnc2C)o1 | 4.7 | 10.9% | 9.3 | 16.6% | 2.7
Cc1cc2occ(CC(=O)N(C)CC(=O)Nc3cccc(F)c3)c2cc1C | 0.7 | 47.4% | -3.0 | 33.9% | 11.2
COc1ccc(CN2C(=O)C(CC(=O)NC3CCCC3)CC(C(=O)N(C(C)C)C(C)C)=C2C)cc1 (centres undefined) | · | · | · | · | -12.0
CCN(CC)CCCNC(=O)CCc1c(C)nc2c(c1C)c(=O)n(C)c(=O)n2C | · | · | · | · | -65.1*
O=C(NCCc1c[nH]c2ccccc12)c1ccc(S(=O)(=O)NCc2ccco2)cc1 | 16.1* | -9.6% | -2.6 | 0.0% | 28.3

Source: PubChem BioAssay
